HCV inh = inhibitors of hepatitis C virus infection; Huh7.5.1 HCVcc-Cre infection, luciferase reporter, 44 h; 340,000 tested, 3.4% active; Potency, µM (series often up to 41.8 µM), most hits filed as inhibitors; AID 651820
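Cells seeded at 1,000/well and cultured 4 h, then compounds added followed by HCVcc-Cre virus (~0.5 moi). After 44 h further culture, luciferase substrate was added, plates held 15 min at room temperature, and luminescence read for 15 sec.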
AMA1 RON2 block = disrupts binding of P. falciparum AMA1 to RON2. AID 720542. AlphaScreen AMA1-biotinylated RON2 peptide binding. 360,000 tested, 0.2% active. Potency, µM (series often up to 58.2 µM), actives largely listed as inhibitors; note: nearly all actives have a fitted effect of over 45% in size
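AMA1 (3D7) with his tag at 25 nM final met compounds first, then biotinylated RON2 peptide at 25 nM; detection used donor plus acceptor beads, 10 µg/mL apiece, read by AlphaScreen after 30 min at room temperature.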
Pf growth 48h = P. falciparum growth inhibition at 48 hours (one generation); Potency, µM (titrated, usually from 28.7 µM), hits mostly inhibitors; AID 504832; 310,000 tested, 5.9% active; P. falciparum luciferase growth in erythrocytes, 48 h
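Firefly luciferase activity from engineered P. falciparum reports growth; inhibitors lower the luminescent signal. Cultures contained 2% hematocrit erythrocytes at 0.1% final parasitemia.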
SARS PLpro yeast = SARS-CoV PLP inhibition in yeast | S. cerevisiae expressing SARS-CoV PLpro, growth rescue | Potency, µM (highest dose often 32.9 µM), usual class: activators | 330,000 tested, 0.19% active | AID 485353; calls by dose curve; note: nearly all actives have a fitted effect of over 55% in size
NS1 function inh = blocks influenza NS1 protein function | Potency, µM (doses to about 46.1 µM) | 270,000 tested, 0.4% active; calls by dose curve; note: actives are rising curves; nearly all actives have a fitted effect of over 50% in size
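S. cerevisiae expressing influenza A NS1, grown in glucose, washed, then diluted 1:100 into pH 6.0 -URA galactose medium with 23 nl compound. Growth recovery read as OD600; NS1-free strain serves as control.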
Pf growth 96h = P. falciparum growth inhibition at 96 hours | P. falciparum luciferase reporter growth, 96 h | Potency, µM (top dose mostly 28.7 µM), usual class: inhibitors | 320,000 tested, 6.9% active
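Infected RBCs, 2% Hct / 0.05% parasitemia final; luciferase-reporter P. falciparum; cpd 96 h, 37 C, 5% CO2; luciferase detection reagent; luminescence.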
Each line names hits and unclear results; the compound was inactive in the other large screens. In the library only some 12% were active in any assay of this set; here they are far more common. Unless noted, calls come from the whole dose curve; as a rule, active = well fitted curve in the direction sought with a large enough effect; inconclusive = small, poorly fitted or top-dose-only effect, or another doubt; inactive = no such curve, though single readings can be large; an effect the other way counts as inactive or inconclusive.

O=C(O)c1[nH]c(=O)[nH]c(=O)c1F	HCV inh inconclusive, Pf growth 48h 0.012µM, Pf growth 96h 0.0033µM
CCN(CC)S(=O)(=O)c1ccc(Cl)c(NC(=O)COC(=O)c2c(C)noc2C)c1	HCV inh inconclusive
O=[N+]([O-])c1cc(-c2n(-c3ccccn3)c3ccccc3[n+]2-c2ccccn2)ccc1Cl	Pf growth 48h inconclusive, Pf growth 96h inconclusive (no result: NS1 function inh)
COC(=O)C1=C(C)N(Cc2ccccc2)C(=NCc2cccc(C(F)(F)F)c2)N[C@H]1c1cccc(F)c1	HCV inh inconclusive, Pf growth 48h 6.6µM, Pf growth 96h inconclusive
c1ccc(C2(N3CCCC3)CCCCC2)cc1	Pf growth 48h 15.1µM, Pf growth 96h 13.5µM (no result: HCV inh, AMA1 RON2 block, SARS PLpro yeast, NS1 function inh)
O=C(CCC(=O)Nc1nnc(C2CCCCC2)s1)NCc1ccccc1	none
Cc1c(O)ccc2c(CC(=O)N[C@@H](Cc3ccccc3)C(=O)O)cc(=O)oc12	none
CC(C)OC(=O)c1cc2c(ccn2-c2ccc(F)cc2)n1CC(=O)N1CCN(C(=O)c2ccco2)CC1	HCV inh inconclusive, Pf growth 48h 1.65µM, Pf growth 96h inconclusive
CC(C)(C)OC(=O)NCCCC[C@H](NC(=O)c1[nH]cnc1C(=O)Nc1ccc(CNC(=O)OC(C)(C)C)cc1)C(=O)OC(C)(C)C	Pf growth 48h 3.29µM, Pf growth 96h 3.29µM
Cc1ccc(CCNC(=O)CCS(=O)(=O)c2ccc3c(c2)oc(=O)n3C)cc1	Pf growth 96h inconclusive
COCCNC(=O)N1[C@H]2CC[C@@H]1C(C(=O)OC)=C(c1ccc(OC)c(OC)c1)C2	none (no result: NS1 function inh)
COCCNC(=O)c1cn(C)c(=O)c2cc(OC)c(OC)cc12	Pf growth 96h 8.3µM
CC1CC(C)CN(C(=O)c2ccc3c(c2)OCCO3)C1 (stereo not given)	Pf growth 48h 2.9µM, Pf growth 96h 4.7µM (no result: NS1 function inh)
COC(=O)c1cccc(NC(=O)NC23CC4CC(CC(C4)C2)C3)c1	HCV inh inconclusive, Pf growth 96h inconclusive (no result: Pf growth 48h)
Cc1ccccc1[N+](=O)[O-]	Pf growth 96h inconclusive (no result: NS1 function inh)
COc1cc(C(=O)c2c(C)c(CCC#N)n3ccccc23)cc(OC)c1OC	Pf growth 48h 9.28µM
COc1ccc(/C=C2/SC(=S)N(CCCC(=O)Nc3ccc(O)cc3)C2=O)cc1OC	HCV inh inconclusive, Pf growth 96h 12µM
Cc1cccc(NC(=O)CCS(=O)(=O)c2ccc3c(c2)oc(=O)n3C)c1	Pf growth 96h 8.3µM
CCC(CC)C(C(=O)NCc1ccccc1)N1CCN(CCN2CCOCC2)CC1 (stereo not given)	none (no result: HCV inh, Pf growth 48h, SARS PLpro yeast, NS1 function inh, Pf growth 96h)
CCCCCOC(=O)CSc1n[nH]c(=O)[nH]c1=O	none (no result: Pf growth 96h)
COc1ccc2c(c1OC)C(=O)OC2Nc1nc(-c2cccc([N+](=O)[O-])c2)cs1 (stereo not given)	none
CN1CC=C(/C=C/c2ccc(-c3ccccc3)cc2)CC1	HCV inh inconclusive, Pf growth 48h inconclusive, Pf growth 96h 13µM
COc1ccc(CCNC(=O)CCN2C(=O)COc3ccccc32)cc1OC	none
Nc1cc(-c2ccc(Br)cc2)nn1S(=O)(=O)c1cccc2nsnc12	HCV inh 11µM, Pf growth 96h inconclusive (no result: Pf growth 48h)
COC(=O)C1=C(c2ccc3ccccc3c2)C[C@@H]2CC[C@H]1N2C(=O)NC1CC1	Pf growth 48h inconclusive, Pf growth 96h inconclusive (no result: NS1 function inh)
O=C(O)c1cc(C(=O)O)c(-c2ccccc2)c(C(=O)O)c1	Pf growth 48h 2.94µM, Pf growth 96h inconclusive
COc1ccc(CNC(=O)CCS(=O)(=O)c2ccc(Br)cc2)cc1	Pf growth 96h 4.65µM
O=S(=O)(c1ccc(Br)c2nsnc12)N1CCOCC1	Pf growth 96h 9.28µM
COc1ccc(NCc2c(O)ccc3ccccc23)cc1	none (no result: HCV inh, AMA1 RON2 block, Pf growth 48h, SARS PLpro yeast, Pf growth 96h)
CC(C)(C)OC(=O)NCc1ccc(NC(=O)c2nc[nH]c2C(=O)NCCCNC(=O)c2[nH]cnc2C(=O)Nc2ccc(CNC(=O)OC(C)(C)C)cc2)cc1	none (no result: Pf growth 48h, NS1 function inh, Pf growth 96h)
COC(=O)[C@]12C(=O)NC[C@H](CN1c1ccc(Cl)c(C)c1)N2C	HCV inh inconclusive (no result: Pf growth 48h, NS1 function inh, Pf growth 96h)
Cc1cc(C)cc(OCC(=O)NN2Cc3ccccc3C2=N)c1	Pf growth 96h 6.6µM (no result: Pf growth 48h)
c1ccc(Cn2c(Sc3nnnn3-c3ccccc3)nnc2-c2ccccc2)cc1	Pf growth 48h 1.85µM, Pf growth 96h inconclusive
CCCCCn1c(=O)[nH]c2cc(C(=O)NCc3ccc4c(c3)OCO4)ccc2c1=O	Pf growth 96h inconclusive
Cc1ccc(OCC(=O)NN2C(=O)c3ccccc3C2=O)cc1	none
Cc1ccc(-n2c(SCC(=O)N3CC(=O)Nc4ccccc43)nc3ccccc3c2=O)cc1	Pf growth 48h 13µM, Pf growth 96h inconclusive
COC(=O)C1=C(c2ccc(OC)c(OC)c2)C[C@@H]2CC[C@H]1N2C(=O)NCCOc1ccccc1	Pf growth 96h inconclusive (no result: NS1 function inh)
COCCn1c(C)cc(C(=O)CSc2nc3ccccc3s2)c1C	HCV inh 10µM
c1ccc(N2CCN(Cc3nnnn3C3CCCCC3)CC2)cc1	none
CN(C)CCC(O)(c1ccccc1)c1ccccc1Cl (stereo not given)	none (no result: Pf growth 48h, SARS PLpro yeast, NS1 function inh, Pf growth 96h)
O=C(NN1CCOCC1)c1ccc(Cl)s1	none
COc1ccc(-c2cc([C@H]3[C@H]4C=CC[C@@H](C)[C@@H]4C(=O)N3Cc3ccccc3)ccc2F)cc1	HCV inh inconclusive, Pf growth 48h inconclusive, Pf growth 96h inconclusive
CCOc1ccc(CCNS(=O)(=O)c2ccc3c(c2)oc(=O)n3C)cc1OCC	Pf growth 96h 13.1µM
CN(C(=O)CCS(=O)(=O)c1ccc2c(c1)oc(=O)n2C)C1CCCCC1	Pf growth 96h 4.7µM
COc1ccccc1N1Cc2ccccc2C1	Pf growth 48h 13µM, Pf growth 96h inconclusive
CCc1ccc(OCC(=O)NN2Cc3ccccc3C2=N)cc1	HCV inh inconclusive, Pf growth 96h inconclusive
